Data reported in article PMC6792352, “Limited Chemical Structural Diversity Found to Modulate Thyroid Hormone Receptor in the Tox21 Chemical Library” (Environmental Health Perspectives, 2019).
Where a name gives a salt, the structure may show the parent alone.

System: thyroid hormone receptor (endogenous TRα and TRβ)
Design: species or system GH3-TRE-Luc (rat pituitary); GH3-TRE-Luc luciferase reporter, antagonist mode against 1 nM T3, loss of signal, qHTS
Conditions: read-out: Average AC50 (uM) GH3-TRE-Antag, antagonist mode, 1 nM T3, no GH3 cytotoxicity hit

Row | Structure (SMILES) | AC50 [µM]
1 | O=C(/C=C/c1ccc([N+](=O)[O-])cc1)c1ccccc1 [4-Nitrochalcone] | 49.3
2 | CCN(CC)C(=O)C(C)Oc1cccc2ccccc12 (stereo not shown) [Napropamide] | 74.1
3 | CN1CCN2c3ncccc3Cc3ccccc3C2C1 (stereo not shown) [Mirtazapine] | 15.4
4 | Cc1nc2ccccc2n1Cc1ccc(Cl)cc1 [Chlormidazole] | 5.9
5 | COc1ccc(O)cc1 [4-Methoxyphenol] | > 50
6 | CS(=O)(=O)Nc1ccc([N+](=O)[O-])cc1Oc1ccccc1 [Nimesulide] | > 20
7 | c1ccc2c(c1)CCc1ccccc1N2 [10,11-Dihydro-5H-dibenz[b,f]azepine] | 40.6
8 | NCCN1CCNCC1 [1-(2-Aminoethyl)piperazine] | > 90
9 | CC(C)(C)C(O)C(Oc1ccc(Cl)cc1)n1cncn1 (stereo not shown) [Triadimenol] | > 90
10 | c1cc2c(c(NC3=NCCN3)c1)CCCC2 [Tramazoline tosylate] | 37.5
11 | COC(=O)[C@H]1[C@H]2C[C@@H]3c4[nH]c5cc(OC)ccc5c4CCN3C[C@H]2C[C@@H](OC(=O)/C=C/c2cc(OC)c(OC)c(OC)c2)[C@@H]1OC [Rescinnamine] | 21
12 | CCCCOc1ccc(OCCCN2CCOCC2)cc1 [Pramoxine hydrochloride] | 12.8
13 | O=C(COc1ccc(Cl)cc1)OCCNC12CC3CC(CC(C3)C1)C2 [Adafenoxate] | 26
14 | C/C=C1\C(=O)C[C@H]2[C@@H]3CCC4=CC(=O)CC[C@]4(C)[C@H]3CC[C@]12C [Guggulsterone Z] | 39.2
15 | CN(CC(=O)N1CCOCC1)Cc1c(Cl)cccc1NC(=O)c1ccccc1 [Fominoben hydrochloride] | > 50
16 | CC(C)c1cccc(C(C)C)c1O [Propofol] | > 50
17 | CC(=O)CC/C=C(\C)CC/C=C(\C)CC/C=C(\C)CCC=C(C)C [Teprenone] | 33.9
18 | CCCN(CC)CC1COC2(CCC(C(C)(C)C)CC2)O1 (stereo not shown) [Spiroxamine] | 66.6
19 | CCCCCCCCCCCCCCC(Br)C(=O)O (stereo not shown) [2-Bromohexadecanoic acid] | 53.6

Row | Structure (SMILES) | AC50 [µM]
20 | N=c1c[n+](N2CCOCC2)[n-]o1 [3-Morpholinosydnonimine hydrochloride] | 52.1
21 | CC1(C)[C@H](C(=O)OCc2coc(Cc3ccccc3)c2)[C@@H]1/C=C1\CCSC1=O [Kadethrin] | 48.4
22 | NC1=NCC2c3ccccc3Cc3ccccc3N12 (stereo not shown) [Epinastine hydrochloride] | 27.1
23 | CCCC1O[C@@H]2C[C@H]3[C@@H]4CCC5=CC(=O)C=C[C@]5(C)[C@H]4[C@@H](O)C[C@]3(C)[C@]2(C(=O)CO)O1 (stereo partly shown) [Budesonide] | > 50
24 | OCC#CCO [2-Butyne-1,4-diol] | 58.8
25 | OC[C@H]1O[C@@H](n2cnc3c(=S)nc[nH]c32)[C@H](O)[C@@H]1O [Thioinosine] | 21.8
26 | Brc1ccc(Oc2ccccc2)cc1 [p-Bromodiphenyl ether] | 44.7
27 | c1ccc2c(c1)ccc1ncccc12 [Benzo(f)quinoline] | > 90
28 | CCCCOc1cc(C(=O)OCCN(CC)CC)ccc1N [Benoxinate hydrochloride] | 11.8
29 | c1ccc2c(c1)ccc1ccccc12 [Phenanthrene] | 50.1
30 | O=C1c2ccccc2-c2n[nH]c3cccc1c23 [SP600125] | 11.6
31 | O=C1CCCCCCCCCCOCCCCO1 [12-Oxahexadecanolide] | 43.5
32 | CCCCN(CCCC)C(=O)N(CCCC)CCCC [1,1,3,3-Tetrabutylurea] | 22.2
33 | NNc1ccc(C(=O)O)cc1 [4-Hydrazinobenzoic acid hydrochloride] | 84.8
34 | Cl/C(=C\n1cncn1)c1ccc(Cl)cc1Cl [Loreclezole hydrochloride] | 18.3
35 | CC[C@H]1OC(=O)[C@H](C)C(=O)[C@H](C)[C@@H](O[C@@H]2O[C@H](C)C[C@H](N(C)C)[C@H]2O)[C@](C)(OC)C[C@@H](C)C(=O)[C@H](C)[C@H]2N(CCCCn3cnc(-c4cccnc4)c3)C(=O)O[C@]12C [Telithromycin] | 22.2
36 | COc1ccc(C(=O)c2ccc(O)cc2)c(OC)c1 [(2,4-dimethoxyphenyl)(4-hydroxyphenyl)methanone] | 54.9
37 | O=C(O)c1cc(I)cc(I)c1I [2,3,5-Triiodobenzoic acid] | > 100

Same assay, conditions: read-out: Average AC50 (uM) GH3-TRE-Antag, antagonist mode, 1 nM T3, no GH3 cytotoxicity hit, Average AC50 (uM) GH3-TRE-Antag, 24 h

Row | Structure (SMILES) | AC50 [µM]
38 | CCCCCC[n+]1ccccc1 [1-Hexylpyridinium trifluoromethanesulfonate] | 45.4
39 | CCCCCCn1cc[n+](C)c1 [1-Hexyl-3-methylimidazolium trifluoromethanesulfonate] | 52.5
40 | CCCCCC[n+]1ccccc1 [1-Hexylpyridinium chloride] | 71.1
